{
  "source": "ChEMBL document CHEMBL1157539",
  "about": "“Thousands of chemical starting points for antimalarial lead identification” (Nature, 2010)",
  "type_in_all_cases": "functional",
  "key": {"Plasmodium falciparum [1]": {"tested_on": "Plasmodium falciparum", "assay": "GSK_TCMDC: Inhibition of Plasmodium falciparum 3D7 in whole red blood cells, using parasite LDH activity as an index of growth. Test compounds present at 2uM"}, "Plasmodium falciparum [2]": {"tested_on": "Plasmodium falciparum", "assay": "GSK_TCMDC: Inhibition of Plasmodium falciparum Dd2 in whole red blood cells, using parasite LDH activity as an index of growth. Test compounds present at 2uM"}, "HepG2": {"tested_on": "HepG2", "assay": "GSK_TCMDC: Percent inhibition of human HepG2 cell line. Test compounds present at 10uM."}},
  "data": [
    {"molecule": "COc1cc2nc(N3CCC(CNC(=O)c4ccc(-c5ccc(-c6noc(C)n6)cc5C)cc4)CC3)nc(N)c2cc1OC", "values": [
      {"measurement": "Inhibition", "setting": "Plasmodium falciparum [1]", "result": 100, "unit": "%"},
      {"measurement": "Inhibition", "setting": "Plasmodium falciparum [2]", "result": 99, "unit": "%"},
      {"measurement": "Inhibition", "setting": "HepG2", "result": 99, "unit": "%"}
    ]},
    {"molecule": "COc1nc2c(CCN3CC[C@H](NCc4cc(C#N)c5c(c4)CCO5)[C@H](O)C3)ccnc2cc1F", "values": [
      {"measurement": "Inhibition", "setting": "Plasmodium falciparum [1]", "result": 99, "unit": "%"},
      {"measurement": "Inhibition", "setting": "Plasmodium falciparum [2]", "result": 71, "unit": "%"},
      {"measurement": "Inhibition", "setting": "HepG2", "result": 31, "unit": "%"}
    ]},
    {"molecule": "Cc1ccc2c(c1)c(C1CCN(C(=O)c3ccc([N+](=O)[O-])o3)CC1)cn2C", "values": [
      {"measurement": "Inhibition", "setting": "Plasmodium falciparum [1]", "result": 97, "unit": "%"},
      {"measurement": "Inhibition", "setting": "Plasmodium falciparum [2]", "result": 76, "unit": "%"},
      {"measurement": "Inhibition", "setting": "HepG2", "result": 0, "unit": "%"}
    ]},
    {"molecule": "Cl.NC1=NC(Cc2ccccc2)N(c2ccc(Cl)cc2)C(N)=N1", "note": "(stereo not given)", "values": [
      {"measurement": "Inhibition", "setting": "Plasmodium falciparum [1]", "result": 93, "unit": "%"},
      {"measurement": "Inhibition", "setting": "Plasmodium falciparum [2]", "result": 4, "unit": "%"},
      {"measurement": "Inhibition", "setting": "HepG2", "result": 21, "unit": "%"}
    ]},
    {"molecule": "COc1ccc(C(=O)N[C@@H](CC(C)C)C(=O)NC2CC[C@@H](C)N(C(=O)Nc3ccc(Cl)cc3)CC2=O)cc1OCCN1CCOCC1", "note": "(stereo not given in full)", "values": [
      {"measurement": "Inhibition", "setting": "Plasmodium falciparum [1]", "result": 96, "unit": "%"},
      {"measurement": "Inhibition", "setting": "Plasmodium falciparum [2]", "result": 91, "unit": "%"},
      {"measurement": "Inhibition", "setting": "HepG2", "result": 5, "unit": "%"}
    ]},
    {"molecule": "O=[N+]([O-])c1cc(/C=N/Nc2nc3ccccc3[nH]2)ccc1O", "values": [
      {"measurement": "Inhibition", "setting": "Plasmodium falciparum [1]", "result": 98, "unit": "%"},
      {"measurement": "Inhibition", "setting": "Plasmodium falciparum [2]", "result": 14, "unit": "%"},
      {"measurement": "Inhibition", "setting": "HepG2", "result": 0, "unit": "%"}
    ]},
    {"molecule": "CN(C(=O)Cc1ccc(Cl)c(Cl)c1)C1CCN(CCCCCNC(=O)/C=C/c2ccc(Cl)c(Cl)c2)CC1", "values": [
      {"measurement": "Inhibition", "setting": "Plasmodium falciparum [1]", "result": 84, "unit": "%"},
      {"measurement": "Inhibition", "setting": "Plasmodium falciparum [2]", "result": 13, "unit": "%"},
      {"measurement": "Inhibition", "setting": "HepG2", "result": 87, "unit": "%"}
    ]},
    {"molecule": "CC(=O)Nc1ccc(CNCCc2ccc(NC(=O)c3cc(Cl)cc(Cl)c3)cc2)cc1", "values": [
      {"measurement": "Inhibition", "setting": "Plasmodium falciparum [1]", "result": 100, "unit": "%"},
      {"measurement": "Inhibition", "setting": "Plasmodium falciparum [2]", "result": 31, "unit": "%"},
      {"measurement": "Inhibition", "setting": "HepG2", "result": 10, "unit": "%"}
    ]},
    {"molecule": "O=C(NCCCCCN1CCCN(C(=O)Nc2ccc(Cl)c(C(F)(F)F)c2)CC1)C1CC1c1ccc(Cl)c(Cl)c1", "note": "(stereo not given)", "values": [
      {"measurement": "Inhibition", "setting": "Plasmodium falciparum [1]", "result": 100, "unit": "%"},
      {"measurement": "Inhibition", "setting": "Plasmodium falciparum [2]", "result": 1, "unit": "%"},
      {"measurement": "Inhibition", "setting": "HepG2", "result": 41, "unit": "%"}
    ]},
    {"molecule": "COc1ccc2nccc([C@@H](O)CN3CCC(NCc4cc5ccccc5s4)CC3)c2c1.O=C(O)C(=O)O", "values": [
      {"measurement": "Inhibition", "setting": "Plasmodium falciparum [1]", "result": 97, "unit": "%"},
      {"measurement": "Inhibition", "setting": "Plasmodium falciparum [2]", "result": 53, "unit": "%"},
      {"measurement": "Inhibition", "setting": "HepG2", "result": 8, "unit": "%"}
    ]}
  ]
}
